In PubChem BioAssay (NCATS):
Inconclusive results are not listed. Activity calls are given as the source filed them. Unless noted, the call rests on the fitted dose curve; in most records, active means well fitted curve in the direction sought with a large enough effect; inconclusive means small, poorly fitted or top-dose-only effect, or another doubt; inactive means no such curve, though single readings can be large; an effect the other way counts as inactive or inconclusive.

Tests used:
[1] = system: Zika virus NS2B-NS3 protease (linked construct); assay: Primary screen NINDS Rhodamine qHTS for Zika virus inhibitors (AID 1347160); further: potency means the concentration at half of the fitted maximal effect; nearly all actives have a fitted effect of over 55% in size
In short: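 Percent inhibition, normalized to uninhibited and enzyme-free controls, is fitted to a 4-parameter Hill equation. Fluorescence change comes from a 15-min cleavage of 1.5 microM bis-peptide Rhodamine110 substrate by 25 nM linked NS2B-NS3 at room temperature.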

[2] = HPAF-II Cancer Cell Toxicity qHTS against the NCATS CANVASS Library (AID 1347346); further: series mostly up to about 38 µM; on the % scale 0 is the no-effect control and ±100 the full control effect; nearly all actives have a fitted effect of over 55% in size
In short: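 Luminescence from CellTiter-Glo, added after 72 h compound exposure and a 15 min room-temperature incubation, served as the viability readout. HPAF-II cells (1000/well) received an 11-point concentration series.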

[3] = UWB1.289 Cancer Cell Toxicity qHTS against the NCATS CANVASS Library (AID 1347347); further: potency means the concentration at half of the fitted maximal effect; nearly all actives have a fitted effect of over 60% in size
In short: (§1)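 1000 cells/well seeded and rested 4 h at 37 °C before pin transfer of compounds in an 11-pnt series. Exposure 72 h at 37 °C/5% CO2; viability by CellTiter-Glo luminescence after 15 min at room temperature.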

[4] = SW1088 Cancer Cell Toxicity qHTS against the NCATS CANVASS Library (AID 1347350); further: potency means the concentration at half of the fitted maximal effect; nearly all actives have a fitted effect of over 75% in size
In short: as §1

[5] = COV-362 Cancer Cell Toxicity qHTS against the NCATS CANVASS Library (AID 1347352); further: series mostly up to about 38 µM; on the % scale 0 is the no-effect control and ±100 the full control effect
In short: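 Luminescent ATP read-out (CellTiter-Glo, 15min at room temperature) measures survival after cells face an 11-point compound series for 72 hours at 37 degrees C/5% CO2.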

[6] = HEK293 18hr Apoptosis Induction qHTS against the NCATS CANVASS Library (AID 1347357); further: 0% is about no effect
In short: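 HEK293 cells (500 per well, DMEM with 10% FBS) were treated with natural products, incubated 18 hours at 37 degrees C, then caspase-3/7 activity was read by Caspase-Glo luminescence after 15 min at room temperature.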

[7] = HPAF-II 12hr Apoptosis Induction qHTS against the NCATS CANVASS Library (AID 1347358); further: 0% is about no effect
In short: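 500 HPAF-II cells/well; cmpds 11-pt; 12 hr, 37 degrees C/5% CO2; Caspase-Glo 3/7 added, 15 min RT dark; luminescence read. Doxorubicin titration as control.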

[8] = HEK293 24hr Apoptosis Induction qHTS against the NCATS CANVASS Library (AID 1347359); further: 0% is about no effect
In short: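 HEK293 cells, 500 per well, exposed to an 11-point compound series for 24 hours at 37 degrees C. Caspase 3/7 activity read by Caspase-Glo luminescence (DEVD substrate) after 15 min at room temperature.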

[9] = HPAF-II 18hr Apoptosis Induction qHTS against the NCATS CANVASS Library (AID 1347360); further: 0% is about no effect
In short: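 HPAF-II cells (500/well, DMEM + 10% FBS) were exposed to compounds for 18 hours at 37 degrees C. Caspase-3/7 activity was then read by Caspase-Glo 3/7 luminescence after 15 min at room temperature.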

[10] = HEK293 12hr Apoptosis Induction qHTS against the NCATS CANVASS Library (AID 1347361); further: 0% is about no effect
In short: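 Read-out: Caspase-Glo 3/7 luminescence (DEVD substrate), 15 min RT. Preceded by 12 h compound exposure of HEK293, 500 cells/well, 11-pt qHTS titration; doxorubicin titration as control.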

[11] = target: Luciferin 4-monooxygenase (Photinus pyralis) (UniProt P08659); assay: Firefly luciferase counterscreen qHTS: Assay Interference Panel against the NCATS CANVASS Library (AID 1347363); further: series mostly up to about 57 µM; 0% is about no effect
In short: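 Purified P. pyralis luciferase (0.04 ug/mL, 4x reagent) added to Tris-acetate buffer with 0.013 mM D-luciferin, 0.013 mM ATP and 13.3 mM Mg-acetate; compounds preincubated 15 min, then luminescence read after 5 min, RT.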

[12] = SDT Cancer Cell Toxicity qHTS against the NCATS CANVASS Library (AID 1347365);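 further: SDT canine glioma cells 500 per well in 1536 well plates; series mostly up to about 46 µM; on the % scale 0 is the no-effect control and ±100 the full control effect; nearly all actives have a fitted effect of over 60% in size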
In short: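 qHTS, SDT dog glioma line, 500 cells/well; cpds 11 pts; 72 hr, 37C, 5% CO2; CellTiterGlo ATP luminescence.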

[13] = KB-3-1 Cancer Cell Toxicity qHTS against the NCATS CANVASS Library (AID 1347366); further: series mostly up to about 46 µM; on the % scale 0 is the no-effect control and ±100 the full control effect; nearly all actives have a fitted effect of over 75% in size
In short: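 KB-3-1 cells (500 cells/well) in DMEM + 10% FBS were treated with compounds for 72 hr at 37C, 5% CO2. Viability was read as CellTiter-Glo luminescence after 10 minutes at room temperature.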

[14] = qHTS for ATAD5 Agonist screened against the NCATS CANVASS Library (AID 1347367);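 further: luciferase reporter driven by ATAD5 which rises upon DNA damage; 0% is about no effect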
In short: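 HEK293T cells stably carrying an ATAD5-controlled luciferase reporter (2000 cells/well) attached for 5 hr, then received compounds in an 11-point series for 16hr at 37C. Luminescence was read after a 30 min room-temperature reagent step.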

[15] = G06 Cancer Cell Toxicity qHTS against the NCATS CANVASS Library (AID 1347368); further: series mostly up to about 46 µM; on the % scale 0 is the no-effect control and ±100 the full control effect; nearly all actives have a fitted effect of over 60% in size
In short: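 Dog G06 glioma line, 500 cells/well; cpds pin-transferred, 11-pt; 72 hr, 37C/5% CO2; CellTiterGlo luminescence (ATP) endpoint.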

[16] = MCF7 Cancer Cell Toxicity qHTS against the NCATS CANVASS Library (AID 1347369)
In short: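 MCF7, 500 cells/well; cpds 11-pt qHTS; 72 hr, 37C/5% CO2; CellTiterGlo ATP luminescence.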

[17] = qHTS for ATAD5 Antagonist screened against the NCATS CANVASS Library (AID 1347370);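 further: HEK293T cells carrying an ATAD5 luciferase reporter co-treated with 10 µM 5-fluorouridine; series mostly up to about 46 µM; on the % scale 0 is the no-effect control and ±100 the full control effect; nearly all actives have a fitted effect of over 65% in size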
In short: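 HEK293T cells with stably integrated ATAD5-luciferase reporter, 2000/well, 5 h attachment; compounds plus 10 µM 5-fluorouridine, 16 h at 37 °C. Luciferase luminescence read, with CellTiter-Fluor viability read first.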

[18] = J3T Cancer Cell Toxicity qHTS against the NCATS CANVASS Library (AID 1347371)
In short: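 Cells plated at 500 per well, compounds pin-transferred, plates incubated 72 hr at 37C, then CellTiterGlo added and luminescence read to measure ATP content.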

[19] = target: Nuclear receptor subfamily 1 group I member 3 (Homo sapiens) (UniProt Q14994); assay: qHTS for Constitutive Androstane Receptor (CAR) Antagonist screened against the NCATS CANVASS Library (AID 1347372);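 further: cells stimulated with 50 nM CITCO agonist so inhibition reflects antagonism; series mostly up to about 46 µM; on the % scale 0 is the no-effect control and ±100 the full control effect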
In short: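 HepG2 cells stably carrying hCAR and CYP2B6-2.2kb luciferase reporter, 2500 cells/well, compound with 50 nM CITCO agonist for 24hr at 37C. ONE-Glo luminescence measured CAR activity; CellTiter-Fluor read viability.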

[20] = target: Nuclear receptor subfamily 1 group I member 3 (Homo sapiens) (UniProt Q14994); assay: qHTS for Constitutive Androstane Receptor (CAR) Agonist screened against the NCATS CANVASS Library (AID 1347373);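 further: every well also contained 1.5 µM PK11195 alongside the test compound; 0% is about no effect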
In short: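 HepG2-hCAR-CYP2B6 cells, 2500/well, attached 4hr; cpd + PK11195 1.5uM final; 24hr 37C 5% CO2. CellTiter-Fluor viability read, then ONE-Glo luminescence for CAR activation.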

[21] = 10-beta competent E. coli microbial cell viability qHTS against the NCATS CANVASS Library (AID 1347376); further: series mostly up to about 46 µM; 0% is about no effect
In short: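 E. coli 10-beta, 0.2 OD; cpds 11-pt; o/n 37C, 5% CO2; BacTiter-Glo 20 min RT; luminescence (ATP) = viable cells. Daunomycin ctrl.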

[22] = DH5-alpha competent E. coli microbial cell viability qHTS against the NCATS CANVASS Library (AID 1347377); details: outcome: dose series up to 46.1 µM unless noted; further: 0% is about no effect
In short: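 qHTS, 11-pt; E. coli DH5-alpha, 0.2 OD; o/n 37C/5% CO2; BacTiter-Glo, 20 min RT; luminescence.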

[23] = qHTS for Inflammasome Signaling Inhibitors: IL-1-beta AlphaLISA screen against the NCATS CANVASS Library (AID 1347379);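 further: human THP-1 cells primed with LPS then triggered with ATP; secreted IL-1B measured as AlphaLISA emission at 615 nm; on the % scale 0 is the no-effect control and ±100 the full control effect; lower signal means less IL-1B release which is the wanted effect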
In short: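 THP-1 cells pretreated 1 hr with compound (up to 57.5 uM final), then stimulated with LPS (250 ng/mL final) and ATP (1.25 mM final). Secreted IL-1B measured by AlphaLISA after 16 hr; glyburide as positive control.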

[24] = Inflammasome Signaling qHTS Counterscreen: IL-1-beta AlphaLISA counterscreen against the NCATS CANVASS Library (AID 1347381);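 further: cell-free check with purified IL-1β in medium and no THP-1 cells; series mostly up to about 57 µM; 0% is about no effect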
In short: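 Cell-free interference check: compounds added to medium spiked with 4 pg purified IL-1β. Anti-IL-1β acceptor beads (6 ug/mL) with 0.6 nM biotinylated antibody added for 1 h at RT, then streptavidin donor beads (24 ug/mL) for 30 min in the dark. AlphaLISA read at 680/615 nm.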

[25] = qHTS assay for small molecule disruptors of mitochondrial membrane potential screened against the NCATS CANVASS Library (AID 1347389); further: series mostly up to about 46 µM; on the % scale 0 is the no-effect control and ±100 the full control effect; nearly all actives have a fitted effect of over 60% in size
In short: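 HepG2, 2,000 cells/well, attached overnight; compound 1 hr, 37C, 5% CO2; Mito-MPS dye 30 min, 37C; fluorescence 535 nm (monomer) and 590 nm (aggregate); decreased 590/535 ratio = depolarization.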

[26] = Secretion counterscreen for inhibitors of the SERCaMP assay screened against the NCATS CANVASS Library (AID 1347390);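 further: light from luciferase secreted into medium read as a measure of general secretion; series mostly up to about 77 µM; on the % scale 0 is the no-effect control and ±100 the full control effect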
In short: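 SH-SY5Y cells expressing constitutively secreted GLuc, 1000 cells/well, attached 4 h at 37C, then exposed to compounds (0.001 - 77 uM, 11-pnt series) for 20 h. Coelenterazine added; luminescence read to flag secretory-pathway interferers.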

[27] = qHTS for activators of Nrf2/ARE signaling pathway screened against the NCATS CANVASS Library (AID 1347391)
In short: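 Plate ARE-bla HepG2 cells at 2000/well and let them settle 5 h. Pin-transfer compounds in DMSO, incubate 16 h at 37C. Load CCF4 for 2 h at room temperature and read blue/green fluorescence.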

[28] = Viability qHTS for inhibitors of the SERCaMP assay screened against the NCATS CANVASS Library (AID 1347400); further: series mostly up to about 92 µM; on the % scale 0 is the no-effect control and ±100 the full control effect; nearly all actives have a fitted effect of over 70% in size
In short: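 SH-SY5Y SERCaMP MJH297 cells, 1000/well; 4 h settle, 37C/5% CO2; pin-transferred cpds; 48 h; CellTiter-Glo lum. Pos ctrl bortezomib 0.0001 - 4.6 uM.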

[29] = Redox Reaction Profiling qHTS: Assay Interference Panel against the NCATS CANVASS Library (AID 1347401);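 further: 100% = activation by 2 µM chloranil control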
In short: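 Compounds in 11-point series incubated with 5 uM resazurin and 200 uM DTT in 50 mM HEPES pH 7.3, 50 mM NaCl. Resorufin fluorescence (Ex 525/Em 598) read before and after 15 min in the dark.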

[30] = Primary qHTS for inhibitors of nuclear receptor binding SET domain protein 2 (NSD2) in an isogenic RCH-ACV NSD2 p.E1099K mutant (9B) (AID 1645876); further: nearly all actives have a fitted effect of over 70% in size
[31] = Primary qHTS for inhibitors of nuclear receptor binding SET domain protein 2 (NSD2) in an RCH-ACV wild type WT cells (2C) (AID 1645877); further: on the % scale 0 is the no-effect control and ±100 the full control effect; nearly all actives have a fitted effect of over 70% in size
[32] = NCATS anti-infectives library activity on HEK293 viability as a counter-qHTS vs the C. elegans viability qHTS (AID 1745854);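 further: HEK293 cells exposed to compounds for 24 hr before the viability read; on the % scale 0 is the no-effect control and ±100 the full control effect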
In short: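 Compounds were acoustically plated (several concentrations, 1:5, final up to 41.7 uM), then 1500 HEK293 cells added per well and incubated 24 hr at 37C, 5% CO2. CellTiter-Glo was added and luminescence read after 10 min.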

[33] = target: Glutathione peroxidase 1 (Homo sapiens) (UniProt P07203); assay: Primary qHTS Assay for Inhibitors of Recombinant Selenoprotein Glutathione Peroxidase 1 (GPX1) (AID 1845191); further: nearly all actives have a fitted effect of over 65% in size
In short: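 GR-coupled assay: compounds preincubated 30 min at room temperature with GPX1, then reaction started with CHP; final 10 nM GPX1, 1 mM GSH, 0.5 mM CHP, 0.5 mM NADPH, 100 nM GR, 0.01% BSA, pH 7.5 Tris buffer. NADPH fluorescence (340/450 nm) read at 0 and 15 min.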

[34] = target: Phospholipid hydroperoxide glutathione peroxidase GPX4 (Homo sapiens) (UniProt P36969); assay: Primary qHTS Assay for Inhibitors of Recombinant Selenoprotein Glutathione Peroxidase 4 (GPX4) (AID 1845192); details: outcome: dose series up to 50 µM unless noted; further: series mostly up to about 50 µM; on the % scale 0 is the no-effect control and ±100 the full control effect; nearly all actives have a fitted effect of over 65% in size
In short: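 GR-coupled assay: recombinant GPX4 preincubated 30 min with compound at room temperature; final 200 nM GPX4, 1 mM GSH, 0.5 mM cumene hydroperoxide, 0.5 mM NADPH, 100 nM GR, 0.01% BSA, pH 7.5 Tris. NADPH fluorescence (340/450 nm) read at 0 and 15 min.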

[35] = qHTS drug screen for cell cycle checkpoint inhibitors in PARPi-resistant BRCA-mutant ovarian cancer cell lines. (AID 1963452; calls by dose curve); details: PEO1/OlaR viability, CellTiter-Glo luminescence, 96 h, stronger effect = lower value
In short: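 PEO1, PEO4 and PEO1/OlaR ovarian cancer cells, 600 per well, exposed 96 h at 37C to a dilution series. Viability read by CellTiter-Glo luminescence, normalized to DMSO and empty wells; activity summarized as Z-AUC.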

Sequence of Nuclear receptor subfamily 1 group I member 3 (Homo sapiens) (Q14994 whole entry, looked up): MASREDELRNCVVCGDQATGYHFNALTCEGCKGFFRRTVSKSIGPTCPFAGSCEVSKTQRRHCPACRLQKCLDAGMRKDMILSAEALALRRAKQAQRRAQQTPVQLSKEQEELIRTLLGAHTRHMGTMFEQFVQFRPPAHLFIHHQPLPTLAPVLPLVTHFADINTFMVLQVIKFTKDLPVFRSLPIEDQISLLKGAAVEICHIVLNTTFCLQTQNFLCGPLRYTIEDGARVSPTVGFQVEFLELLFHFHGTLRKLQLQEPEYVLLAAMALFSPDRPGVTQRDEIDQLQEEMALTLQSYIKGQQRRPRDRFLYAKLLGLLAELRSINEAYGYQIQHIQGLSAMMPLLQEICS
Sequence of Glutathione peroxidase 1 (Homo sapiens) (P07203 whole entry, looked up): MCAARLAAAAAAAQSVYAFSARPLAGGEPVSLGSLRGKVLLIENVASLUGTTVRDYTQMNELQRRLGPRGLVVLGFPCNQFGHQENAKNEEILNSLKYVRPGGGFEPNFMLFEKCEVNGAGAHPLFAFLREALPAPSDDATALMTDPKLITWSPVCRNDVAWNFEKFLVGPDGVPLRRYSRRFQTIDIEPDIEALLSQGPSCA
Sequence of Phospholipid hydroperoxide glutathione peroxidase GPX4 (Homo sapiens) (P36969 whole entry, looked up): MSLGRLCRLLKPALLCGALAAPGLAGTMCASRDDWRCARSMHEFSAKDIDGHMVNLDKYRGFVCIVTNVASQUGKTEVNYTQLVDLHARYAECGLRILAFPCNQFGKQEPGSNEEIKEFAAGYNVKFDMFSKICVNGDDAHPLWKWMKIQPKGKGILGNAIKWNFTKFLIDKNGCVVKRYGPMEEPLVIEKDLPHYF
Sequence of Luciferin 4-monooxygenase (Photinus pyralis) (P08659 whole entry, looked up): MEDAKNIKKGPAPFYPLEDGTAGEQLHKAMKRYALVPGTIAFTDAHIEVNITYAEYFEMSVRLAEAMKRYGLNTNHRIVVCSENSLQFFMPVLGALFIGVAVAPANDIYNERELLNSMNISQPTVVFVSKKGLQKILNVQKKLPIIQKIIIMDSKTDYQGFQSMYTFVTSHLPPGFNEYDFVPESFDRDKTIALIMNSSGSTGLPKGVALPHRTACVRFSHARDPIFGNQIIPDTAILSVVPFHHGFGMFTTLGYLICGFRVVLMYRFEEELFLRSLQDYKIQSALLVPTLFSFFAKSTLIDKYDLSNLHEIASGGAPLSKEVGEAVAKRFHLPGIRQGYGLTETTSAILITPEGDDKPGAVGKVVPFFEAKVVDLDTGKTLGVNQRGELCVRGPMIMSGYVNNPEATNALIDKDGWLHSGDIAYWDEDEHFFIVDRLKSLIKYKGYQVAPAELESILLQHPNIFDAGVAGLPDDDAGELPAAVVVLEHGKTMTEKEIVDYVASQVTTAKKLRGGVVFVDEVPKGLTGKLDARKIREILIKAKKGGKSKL

CC1(C)CC[C@]2(C(=O)O)CC[C@]3(C)C(=CC[C@@H]4[C@@]5(C)C[C@@H](O)[C@H](O)C(C)(C)[C@@H]5CC[C@]43C)[C@@H]2C1
inactive: Potency [2] | Potency [5] | Potency [6] | Potency [7] | Potency [8] | Potency [9] | Potency [10] | Potency [11] | Potency [12] | Potency [13] | Potency [14] | Potency [15] | Potency [16] | Potency [17] | Potency [18] | Potency [19] | outcome [20] | outcome [21] | outcome [22] | Potency [23] | outcome [24] | Potency [25] | Potency [26] | Potency [27] | Potency [28] | Potency [29] | Potency [30] | Potency [31] | outcome [32] | Potency [33] | Potency [34] | Z-AUC [35] 1.45
active: Potency [1] 19.6 µM | Potency [3] 11.8 µM | Potency [4] 14.9 µM
0.511: Z-AUC ([35]; measured here: PEO4 Z-AUC)
0.722: Z-AUC ([35]; measured here: PEO1 parental Z-AUC)
